Screening data as filed in PubChem.
12-LOX inh: Primary qHTS assay for inhibitors of human arachidonate 12S-lipoxygenase (ALOX12): Round 2. Polyunsaturated fatty acid lipoxygenase ALOX12 (Homo sapiens), P18054. purified 12hLO, xylenol orange hydroperoxide absorbance. Potency, µM (highest dose often 108 µM), for inactives: top-dose activity change, negative = inhibition, actives largely listed as inhibitors. 580,000 tested, 1.1% active; also: potency is read from the fitted curve at half-maximal effect; % is scaled to controls: 0 for no effect and ±100 for the full control effect
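Purified human 12hLO (150 nM final) in 25 mM Hepes, 0.01% Triton X-100, pH 7.0 was preincubated 15 min at room temperature with compound. Then 40 uM arachidonic acid was added, 30 min. Hydroperoxide was read by Fe-XO absorbance ratio 573/405 nm.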
Mm-Cpn inhibitor: Inhibitors of TCP-1 ring complex (TRiC) of Methanococcus maripaludis (MmCpn): qHTS; Chaperonin Mm-Cpn (Methanococcus maripaludis); purified Mm-Cpn ATPase, ADP Transcreener TR-FRET; Potency, µM (titrated, usually from 76.9 µM), for the others: at the highest dose activity, negative = inhibition, most hits filed as inhibitors; 330,000 tested, 0.031% active; AID 504842, 2011; also: potency is read from the fitted curve at half-maximal effect; % is scaled to controls: 0 for no effect and ±100 for the full control effect; nearly all actives have a fitted effect of over 80% in size
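ATPase read-out: TR-FRET ADP immunoassay (anti-ADP Eu cryptate vs ADP-d2), ex 320 nm, em 590/665 nm; signal drops as ADP forms. Enzyme 25 nM, ATP 10 uM, 30 min at 37°C after 10 min compound preincubation.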
CCT chaperon mod: High-Throughput Screening for Modulators of Cytosolic Chaperonin Activity; purified chaperonin ATPase assay, HTRF ADP detection, 30 min; activity change, % (test concentration not listed), hits read low; 360,000 tested, 0.3% active; AID 651819, 2012; in the data active = activity change below about -30%; also: % is scaled to controls: 0 for no effect and ±100 for the full control effect
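We incubate TRiC, 40 or 20 nM final, with library compounds at 76 uM and 10 uM ATP for 30 min at 37 °C. ADP formed is detected with Transcreener HTRF reagents after 30 min at room temperature.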
p53 reactivation: qHTS assay for re-activators of p53 using a Luc reporter. H1299 p53-A138V BP100-luciferase reporter, luminescence, 24 h. Potency, µM (series often up to 92.2 µM), inactives show top-dose activity change, positive = activation, most hits filed as activators. 320,000 tested, 0.063% active; also: potency is read from the fitted curve at half-maximal effect; % of control where 0% means no effect; nearly all actives have a fitted effect of over 45% in size
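H1299 (p53-null), stable ts p53-A138V + BP100-Luc; 1000 cells/well, Opti-MEM/10% FBS; cpd 4 pt, 1:5; 24 h, 37 deg C, 5% CO2; detection reagent 10 min RT; luminescence.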
PINK1 modulator: A Quantitative High throughput Screen to Identify Chemical Modulators of PINK1 Expression. PINK1 immunofluorescence, high-content cytometry, 24 h. Potency, µM (top dose mostly 76.6 µM), without a hit: top-dose activation (PINK1 increase), usual class: activators. 410,000 tested, 0.2% active. AID 624263, 2012; active = well fitted activation curve with a large enough effect; inconclusive = small, poorly fitted or top-dose-only effect; cell line not stated here; also: potency is read from the fitted curve at half-maximal effect; % of control where 0% means no effect; nearly all actives have a fitted effect of over 65% in size
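Fluorescence from anti-PINK1 antibody, together with nuclear and cell stains, was scanned on a laser-scanning cytometer. Before staining, stable-line cells were incubated 24 hours with compounds at 5 concentrations; primary antibody 12 h at 10 degrees C.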
ASM inhibitor: Inhibitors of Secretory Acid Sphingomyelinase (S-ASM): qHTS | Sphingomyelin phosphodiesterase (Homo sapiens), P17405 | placental ASM, HMU-PC fluorogenic substrate, 60 min | Potency, µM (doses to about 57.5 µM), inactives show top-dose activity change, negative = inhibition, hits mostly inhibitors | 340,000 tested, 0.006% active; also: potency is read from the fitted curve at half-maximal effect
Target sequence (P17405 47-631 limits assumed): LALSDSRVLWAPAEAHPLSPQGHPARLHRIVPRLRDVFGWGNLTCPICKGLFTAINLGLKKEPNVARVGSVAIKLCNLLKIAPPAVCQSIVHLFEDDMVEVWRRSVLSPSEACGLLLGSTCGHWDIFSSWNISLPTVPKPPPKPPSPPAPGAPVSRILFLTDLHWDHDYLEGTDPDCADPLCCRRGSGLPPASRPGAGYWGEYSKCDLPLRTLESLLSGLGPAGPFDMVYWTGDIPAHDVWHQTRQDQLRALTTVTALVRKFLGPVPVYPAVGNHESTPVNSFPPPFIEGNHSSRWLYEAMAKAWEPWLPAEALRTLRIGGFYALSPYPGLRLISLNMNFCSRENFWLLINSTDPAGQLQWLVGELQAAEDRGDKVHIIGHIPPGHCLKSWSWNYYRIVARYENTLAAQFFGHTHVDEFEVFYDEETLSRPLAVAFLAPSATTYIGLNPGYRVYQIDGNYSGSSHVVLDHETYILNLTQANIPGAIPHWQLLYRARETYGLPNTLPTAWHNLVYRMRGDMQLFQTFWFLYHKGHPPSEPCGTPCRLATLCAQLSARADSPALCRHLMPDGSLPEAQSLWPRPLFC
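Fluorogenic HMU-PC substrate (9 uM final) is turned over by placental ASM in 60 min at 37 C after a 10 min compound preincubation. Reaction ended by alkaline stop (pH 10), with fluorescence read at 386/447 nm.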
The depositor's hits bear a star; u = inconclusive; x = not tested or not shown; ! = not confirmed by another sample; [ ] = another dose, or the depositor's remark. In the library only some 1.4% were active in any assay of this set; here they are far more common. Unless noted, calls follow the shape of the dose curve; as a rule, active = well fitted curve in the direction sought with a large enough effect; inconclusive = small, poorly fitted or top-dose-only effect, or another doubt; inactive = no such curve, though single readings can be large; an effect the other way counts as inactive or inconclusive.

SMILES | 12-LOX inh | Mm-Cpn inhibitor | CCT chaperon mod | p53 reactivation | PINK1 modulator | ASM inhibitor
COc1ccccc1-c1ccc(OCCCN2CCC(C(O)(c3ccccc3)c3ccccc3)CC2)cc1 | 40µM* | x | x | x | x | x
O=C(COc1ccc(-c2nnc3n2CCCC3)cc1)Nc1ccc(Br)cc1 | 4% | x | x | x | x | x
Cc1ccccc1N1CCN(C(=O)c2ccccc2NC(=O)c2ccccc2C(=O)O)CC1 | -4% | 2% | -66* | -4% | -1% | 2%
CCOC(=O)C1=CCN(S(=O)(=O)c2ccc(C)cc2)C1c1ccccc1 (centres undefined) | 3% | x | 0 | x | 1% | x
CC(=O)C1=C(O)C(=O)N(c2cc(C(C)(C)C)on2)C1c1ccc(C(C)C)cc1 (centres undefined) | x | -1% | -2 | 2% | 0% | 15%
Cc1cc(C)cc(NC(=S)/N=C(\N)Nc2nc(C)c3ccccc3n2)c1 | 45µM* | -10% | 1 | u | 8% | -6%
Cc1ccc(C)c(NC(=S)N(CCc2nc3cc(C)c(C)cc3[nH]2)Cc2cccnc2)c1 | 2% | 5% | -58* | 2% | u | 0%
O=C(NC(=S)NC1CCCCCC1)c1cncc(Br)c1 | 32µM* | 3% | -3 | u | 2% | -3%
CC(C)Oc1ccc(CN2CCC(CO)(CN3CCCC3)CC2)cc1Cl | 4% | x | x | x | x | x
Cc1ccc(-c2csc(NC(=O)COC(=O)c3ccc(F)cc3Cl)n2)cc1 | -6% | x | x | x | x | x
O=[N+]([O-])c1cc(C(F)(F)F)ccc1NCCNC(=S)Nc1ccc(Cl)cc1 | 40µM* | 3% | -4 | -16% | 13µM* | u
CC1CCN(S(=O)(=O)c2ccc3c(c2)C(Cl)(Cl)C(=O)N3)CC1 | 40µM* | x | 1 | x | 9% | x
Cc1cccc(OCCc2noc(C3CCCCN3C(=O)NC(C)C)n2)c1 (centres undefined) | 62% | x | x | x | x | x
CC(C)(C)C1CCc2onc(C(=O)Nc3cccc(O)c3)c2C1 (centres undefined) | 12% | -4% | x | 10% | x | x
COC(=O)c1ccccc1NC(=O)c1noc2c1CC(C(C)(C)C)CC2 (centres undefined) | -10% | 1% | -81* | 11% | u | -9%
Cc1cccc(-c2nnc(-c3ccccc3)o2)c1 | -9% | -1% | -2 | 11µM* | 2% | -3%
CC(C)(C)c1ccc(O)c(/C=N\O)c1 | 0% | 1% | -1 | u | 0% | 9%
CCc1ccc(OCCCCCn2ccnc2)cc1 | 1.3µM* | -2% | 2 | x | 1% | -1%
NCC(=O)N1Cc2ccccc2CC12CCCN(C(=O)c1ccccc1)C2 (centres undefined) | 3%[6.33 µM] | x | x | x | x | x
Cc1ccccc1C(=O)NC(=S)NCCc1ccccc1 | 28µM* | -3% | 0 | u | 7% | -1%
NS(=O)(=O)c1ccc(-c2ccc(C=C3C(=O)c4ccccc4C3=O)o2)cc1 | 4% | -2% | 0 | x | 1% | 3%
C[C@H](NC[C@H](O)CP(=O)(O)Cc1ccccc1)c1ccc(Cl)c(Cl)c1 | 20µM*! | x | x | x | x | x
O=C(NC(=S)N1CCOCC1)c1ccccc1Cl | 1.3µM* | 0% | -1 | -3% | 0% | 3%
C/C(=N\NC(=O)c1ccccc1C)C(C)C | 12% | x | x | x | x | x
Cc1cccc(C2=NN(c3ccccc3)[C@@H](C(=O)N3CCOC3=O)[C@@H]2c2ccc(F)cc2)c1 | u | 32µM* | 0 | -3% | -1% | 235%
O=C(N/N=C/c1ccc(-c2ccc(S(=O)(=O)Nc3ncccn3)cc2)o1)c1cc2ccccc2cc1O | 13µM* | 1% | -2 | 5% | -1% | 35%
CCOC(=O)N1CC=C2C(C#N)=C(N)C(C#N)(C#N)[C@H](c3ccc(OCC)c(OCC)c3)[C@H]2C1 | -18% | -4% | -2 | -5% | 12%[38.3 µM] | 14%
COC(=O)c1c(NC(=O)NCc2cccnc2)sc2c1CC(C)(C)OC2 | 0% | x | x | x | x | x
CC1CCc2onc(C(=O)Nc3ccc(Cl)cc3)c2C1 (centres undefined) | 3% | x | x | x | 25% | x
O=Cc1ccc(-c2ccc(Br)cc2Cl)o1 | 40% | x | x | x | x | x
